In the supplement of paper PMC11732987, “Enantioselective OTUD7B fragment discovery through chemoproteomics screening and high-throughput optimisation” (Communications Chemistry, 2025):
Values without a mark were called inactive.

Key:
Experiment in all cases: log2 ratio of Biotin-Ahx-Ub-VS probe labelling (fragment/DMSO); higher = less target engagement (more negative = stronger competition), active = hit call of the paper (q ≤ 0.05, log2 ratio ≤ -1)
Details in all cases: compound concentration: 200 uM; treatment time: 3 h
USP42 = molecular target: T1, USP42 (UniProt Q9H9J4)
T1 sequence (whole entry): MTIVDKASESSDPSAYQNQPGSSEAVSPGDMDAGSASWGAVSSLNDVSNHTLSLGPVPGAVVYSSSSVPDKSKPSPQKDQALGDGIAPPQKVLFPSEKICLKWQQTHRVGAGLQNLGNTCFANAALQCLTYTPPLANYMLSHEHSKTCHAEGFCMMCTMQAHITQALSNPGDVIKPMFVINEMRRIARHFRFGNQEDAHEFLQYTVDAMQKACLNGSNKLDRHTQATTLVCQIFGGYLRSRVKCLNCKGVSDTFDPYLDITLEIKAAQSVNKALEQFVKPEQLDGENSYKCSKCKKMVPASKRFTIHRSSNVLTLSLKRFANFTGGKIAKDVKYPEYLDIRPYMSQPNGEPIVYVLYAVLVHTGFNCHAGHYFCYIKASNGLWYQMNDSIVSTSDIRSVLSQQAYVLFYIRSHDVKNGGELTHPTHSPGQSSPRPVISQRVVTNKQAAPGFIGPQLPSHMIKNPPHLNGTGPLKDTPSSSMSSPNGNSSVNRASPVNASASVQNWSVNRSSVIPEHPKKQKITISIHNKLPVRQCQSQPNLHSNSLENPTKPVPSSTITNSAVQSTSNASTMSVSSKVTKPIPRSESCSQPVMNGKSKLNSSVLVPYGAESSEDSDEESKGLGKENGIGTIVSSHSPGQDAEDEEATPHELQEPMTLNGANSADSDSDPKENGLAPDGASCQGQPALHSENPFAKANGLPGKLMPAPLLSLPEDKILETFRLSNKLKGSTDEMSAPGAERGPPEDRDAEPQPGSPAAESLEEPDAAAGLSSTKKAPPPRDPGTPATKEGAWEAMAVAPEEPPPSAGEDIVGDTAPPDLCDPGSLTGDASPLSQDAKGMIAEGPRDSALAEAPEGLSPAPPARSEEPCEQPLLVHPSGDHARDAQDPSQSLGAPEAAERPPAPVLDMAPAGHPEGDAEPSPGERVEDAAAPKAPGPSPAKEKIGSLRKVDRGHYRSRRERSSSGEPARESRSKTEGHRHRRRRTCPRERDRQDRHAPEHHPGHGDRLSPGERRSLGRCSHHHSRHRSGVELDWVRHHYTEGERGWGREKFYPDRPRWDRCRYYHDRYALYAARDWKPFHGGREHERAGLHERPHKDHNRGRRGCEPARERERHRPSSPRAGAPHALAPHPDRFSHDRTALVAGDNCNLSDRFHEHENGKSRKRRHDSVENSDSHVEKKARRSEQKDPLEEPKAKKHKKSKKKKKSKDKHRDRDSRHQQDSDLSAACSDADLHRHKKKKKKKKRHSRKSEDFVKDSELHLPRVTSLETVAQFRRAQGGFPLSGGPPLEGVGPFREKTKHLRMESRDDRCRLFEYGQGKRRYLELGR
Method in brief: (§1)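 HEK293T lysate (495 µg per sample, in Tris/CHAPS/IGEPAL buffer with protease inhibitors) was exposed in triplicate for 3 h to fragment at 200 µM or to vehicle, then to Biotin-Ahx-Ub-VS at 0.5 µM final for 1 h. Labelled DUBs were enriched on NeutrAvidin, digested with LysC and trypsin, and analysed by diaPASEF LC-MS/MS. Spectronaut label-free quantities were normalised to the global median, and values are average log2 ratios of fragment over vehicle from an unpaired t-test. Only proteins with ≥2 unique peptides were used.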

USP46 = USP46 (UniProt P62068)
Method in brief: as §1

USP47 = molecular target: T2, USP47 (UniProt Q96K76)
T2 sequence (whole entry): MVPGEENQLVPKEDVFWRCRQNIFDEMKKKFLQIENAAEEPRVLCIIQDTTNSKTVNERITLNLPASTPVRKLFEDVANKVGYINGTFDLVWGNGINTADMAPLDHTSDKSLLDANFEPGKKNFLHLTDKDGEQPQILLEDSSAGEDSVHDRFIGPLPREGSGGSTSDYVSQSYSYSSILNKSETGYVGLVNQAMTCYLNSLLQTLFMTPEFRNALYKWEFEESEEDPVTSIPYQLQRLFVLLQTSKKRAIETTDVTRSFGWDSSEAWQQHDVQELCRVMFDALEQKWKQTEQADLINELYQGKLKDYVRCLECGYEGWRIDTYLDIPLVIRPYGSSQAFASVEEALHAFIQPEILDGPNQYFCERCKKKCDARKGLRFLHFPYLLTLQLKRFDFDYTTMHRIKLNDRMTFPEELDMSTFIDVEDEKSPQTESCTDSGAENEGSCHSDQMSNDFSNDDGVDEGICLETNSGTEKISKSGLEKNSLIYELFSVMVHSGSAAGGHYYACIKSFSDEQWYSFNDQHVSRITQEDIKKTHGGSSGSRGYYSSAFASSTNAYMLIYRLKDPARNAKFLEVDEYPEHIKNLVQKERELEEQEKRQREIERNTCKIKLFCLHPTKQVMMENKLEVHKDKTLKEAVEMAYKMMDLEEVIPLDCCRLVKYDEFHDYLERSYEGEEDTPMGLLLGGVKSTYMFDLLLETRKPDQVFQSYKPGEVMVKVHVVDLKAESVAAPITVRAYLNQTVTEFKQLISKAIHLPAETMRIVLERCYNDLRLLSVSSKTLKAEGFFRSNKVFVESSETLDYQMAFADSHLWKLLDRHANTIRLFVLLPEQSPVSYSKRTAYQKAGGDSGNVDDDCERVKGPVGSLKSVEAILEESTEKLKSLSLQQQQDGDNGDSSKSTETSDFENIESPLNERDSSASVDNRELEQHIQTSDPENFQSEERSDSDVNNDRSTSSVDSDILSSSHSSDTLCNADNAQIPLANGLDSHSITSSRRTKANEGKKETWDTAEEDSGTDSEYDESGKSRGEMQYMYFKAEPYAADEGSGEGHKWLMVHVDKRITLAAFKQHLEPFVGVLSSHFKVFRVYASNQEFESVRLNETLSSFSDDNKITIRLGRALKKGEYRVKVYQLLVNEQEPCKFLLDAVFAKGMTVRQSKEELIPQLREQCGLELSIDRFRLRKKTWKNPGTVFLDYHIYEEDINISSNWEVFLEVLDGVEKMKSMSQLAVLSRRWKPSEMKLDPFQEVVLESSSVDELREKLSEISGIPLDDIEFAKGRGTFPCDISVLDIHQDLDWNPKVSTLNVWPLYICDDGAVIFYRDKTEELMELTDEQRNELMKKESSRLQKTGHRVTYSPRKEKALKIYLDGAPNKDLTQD
Method in brief: as §1

USP48 = molecular target: T3, USP48 (UniProt Q86UV5)
T3 sequence (whole entry): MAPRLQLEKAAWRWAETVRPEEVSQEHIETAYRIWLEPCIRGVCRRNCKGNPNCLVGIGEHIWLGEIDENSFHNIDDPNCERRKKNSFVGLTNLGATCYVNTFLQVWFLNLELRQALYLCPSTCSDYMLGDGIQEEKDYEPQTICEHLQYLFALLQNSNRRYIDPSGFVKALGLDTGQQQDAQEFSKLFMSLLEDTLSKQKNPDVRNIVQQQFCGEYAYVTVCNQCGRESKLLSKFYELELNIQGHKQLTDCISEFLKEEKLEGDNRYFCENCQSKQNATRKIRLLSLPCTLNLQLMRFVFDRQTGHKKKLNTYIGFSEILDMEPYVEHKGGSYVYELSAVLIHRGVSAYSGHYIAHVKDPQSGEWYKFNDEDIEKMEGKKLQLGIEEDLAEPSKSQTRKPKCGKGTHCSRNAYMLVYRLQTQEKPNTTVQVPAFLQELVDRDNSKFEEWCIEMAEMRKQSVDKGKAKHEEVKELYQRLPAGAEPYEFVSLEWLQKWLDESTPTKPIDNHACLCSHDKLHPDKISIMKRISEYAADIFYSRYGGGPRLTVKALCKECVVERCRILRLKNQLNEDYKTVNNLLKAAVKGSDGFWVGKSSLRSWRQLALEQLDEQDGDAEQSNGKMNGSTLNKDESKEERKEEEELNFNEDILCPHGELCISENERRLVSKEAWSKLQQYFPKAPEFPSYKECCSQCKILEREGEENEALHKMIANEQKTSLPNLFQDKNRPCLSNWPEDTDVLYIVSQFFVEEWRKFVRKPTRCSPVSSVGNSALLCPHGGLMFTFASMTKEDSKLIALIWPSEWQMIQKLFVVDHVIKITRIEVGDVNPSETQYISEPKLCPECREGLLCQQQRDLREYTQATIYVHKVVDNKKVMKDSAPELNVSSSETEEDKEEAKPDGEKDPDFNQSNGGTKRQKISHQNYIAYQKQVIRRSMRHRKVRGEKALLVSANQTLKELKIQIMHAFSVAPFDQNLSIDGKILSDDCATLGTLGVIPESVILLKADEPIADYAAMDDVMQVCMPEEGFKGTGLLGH
Method in brief: as §1

USP5 = molecular target: T4, USP5 (UniProt P45974)
T4 sequence (whole entry): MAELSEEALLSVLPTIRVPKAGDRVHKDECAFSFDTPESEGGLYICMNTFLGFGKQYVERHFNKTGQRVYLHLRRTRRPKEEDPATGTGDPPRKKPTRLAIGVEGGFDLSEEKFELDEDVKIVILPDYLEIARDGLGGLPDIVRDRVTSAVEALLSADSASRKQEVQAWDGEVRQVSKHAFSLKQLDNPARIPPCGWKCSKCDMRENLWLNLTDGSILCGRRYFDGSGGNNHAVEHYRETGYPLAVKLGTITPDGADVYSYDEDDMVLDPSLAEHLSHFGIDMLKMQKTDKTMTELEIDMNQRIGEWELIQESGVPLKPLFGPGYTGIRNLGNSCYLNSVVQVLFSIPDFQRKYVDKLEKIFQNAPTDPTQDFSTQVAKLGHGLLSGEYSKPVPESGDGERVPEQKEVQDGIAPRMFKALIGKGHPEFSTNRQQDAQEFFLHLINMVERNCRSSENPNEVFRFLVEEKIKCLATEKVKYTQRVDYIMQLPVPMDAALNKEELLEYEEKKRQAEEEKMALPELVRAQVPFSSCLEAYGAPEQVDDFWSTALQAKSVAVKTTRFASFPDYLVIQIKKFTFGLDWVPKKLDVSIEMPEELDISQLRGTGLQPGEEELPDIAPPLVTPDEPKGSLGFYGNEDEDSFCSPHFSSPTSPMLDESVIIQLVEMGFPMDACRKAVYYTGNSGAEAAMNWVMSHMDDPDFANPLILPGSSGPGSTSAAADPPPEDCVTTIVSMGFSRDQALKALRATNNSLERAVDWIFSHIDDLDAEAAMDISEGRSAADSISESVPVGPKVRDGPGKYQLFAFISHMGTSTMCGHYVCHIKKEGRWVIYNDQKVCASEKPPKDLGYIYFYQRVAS
Method in brief: as §1

USP54 = USP54 (UniProt Q70EL1)
Method in brief: as §1

USP7 = USP7 (UniProt Q93009)
Method in brief: as §1

USP8 = molecular target: T5, USP8 (UniProt P40818)
T5 sequence (whole entry): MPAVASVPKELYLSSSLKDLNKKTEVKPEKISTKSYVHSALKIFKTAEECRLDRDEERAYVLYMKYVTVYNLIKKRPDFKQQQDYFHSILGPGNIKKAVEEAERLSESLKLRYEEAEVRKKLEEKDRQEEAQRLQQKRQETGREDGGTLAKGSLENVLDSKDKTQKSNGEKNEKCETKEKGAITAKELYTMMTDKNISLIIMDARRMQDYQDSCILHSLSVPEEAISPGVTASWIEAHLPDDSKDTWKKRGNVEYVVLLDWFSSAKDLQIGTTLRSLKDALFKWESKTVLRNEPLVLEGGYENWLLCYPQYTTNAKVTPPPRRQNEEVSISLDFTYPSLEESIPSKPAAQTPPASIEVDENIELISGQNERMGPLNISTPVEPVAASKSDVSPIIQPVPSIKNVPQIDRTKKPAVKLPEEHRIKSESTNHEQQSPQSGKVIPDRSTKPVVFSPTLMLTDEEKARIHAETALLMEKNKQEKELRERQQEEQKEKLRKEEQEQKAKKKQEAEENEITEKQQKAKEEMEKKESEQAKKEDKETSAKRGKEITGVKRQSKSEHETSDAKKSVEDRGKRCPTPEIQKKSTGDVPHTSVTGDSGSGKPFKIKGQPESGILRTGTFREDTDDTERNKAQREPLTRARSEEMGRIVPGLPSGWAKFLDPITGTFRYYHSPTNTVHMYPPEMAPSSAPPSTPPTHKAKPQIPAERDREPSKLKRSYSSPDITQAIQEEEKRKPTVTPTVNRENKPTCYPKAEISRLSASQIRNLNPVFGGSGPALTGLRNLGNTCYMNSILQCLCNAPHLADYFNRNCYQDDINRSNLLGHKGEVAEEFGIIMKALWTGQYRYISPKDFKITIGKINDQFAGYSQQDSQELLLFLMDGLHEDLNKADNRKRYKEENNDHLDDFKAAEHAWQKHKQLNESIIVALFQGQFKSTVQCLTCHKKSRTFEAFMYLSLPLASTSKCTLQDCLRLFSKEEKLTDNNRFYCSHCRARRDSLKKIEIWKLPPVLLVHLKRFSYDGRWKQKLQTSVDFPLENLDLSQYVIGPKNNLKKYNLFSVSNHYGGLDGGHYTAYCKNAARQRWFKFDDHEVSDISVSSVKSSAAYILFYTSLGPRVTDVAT
Method in brief: as §1

USP9X = USP9X (UniProt Q93008)
Method in brief: as §1

UniProt O00487 = molecular target: UniProt O00487
Method in brief: as §1

Chain of USP9X (Q93008 whole entry): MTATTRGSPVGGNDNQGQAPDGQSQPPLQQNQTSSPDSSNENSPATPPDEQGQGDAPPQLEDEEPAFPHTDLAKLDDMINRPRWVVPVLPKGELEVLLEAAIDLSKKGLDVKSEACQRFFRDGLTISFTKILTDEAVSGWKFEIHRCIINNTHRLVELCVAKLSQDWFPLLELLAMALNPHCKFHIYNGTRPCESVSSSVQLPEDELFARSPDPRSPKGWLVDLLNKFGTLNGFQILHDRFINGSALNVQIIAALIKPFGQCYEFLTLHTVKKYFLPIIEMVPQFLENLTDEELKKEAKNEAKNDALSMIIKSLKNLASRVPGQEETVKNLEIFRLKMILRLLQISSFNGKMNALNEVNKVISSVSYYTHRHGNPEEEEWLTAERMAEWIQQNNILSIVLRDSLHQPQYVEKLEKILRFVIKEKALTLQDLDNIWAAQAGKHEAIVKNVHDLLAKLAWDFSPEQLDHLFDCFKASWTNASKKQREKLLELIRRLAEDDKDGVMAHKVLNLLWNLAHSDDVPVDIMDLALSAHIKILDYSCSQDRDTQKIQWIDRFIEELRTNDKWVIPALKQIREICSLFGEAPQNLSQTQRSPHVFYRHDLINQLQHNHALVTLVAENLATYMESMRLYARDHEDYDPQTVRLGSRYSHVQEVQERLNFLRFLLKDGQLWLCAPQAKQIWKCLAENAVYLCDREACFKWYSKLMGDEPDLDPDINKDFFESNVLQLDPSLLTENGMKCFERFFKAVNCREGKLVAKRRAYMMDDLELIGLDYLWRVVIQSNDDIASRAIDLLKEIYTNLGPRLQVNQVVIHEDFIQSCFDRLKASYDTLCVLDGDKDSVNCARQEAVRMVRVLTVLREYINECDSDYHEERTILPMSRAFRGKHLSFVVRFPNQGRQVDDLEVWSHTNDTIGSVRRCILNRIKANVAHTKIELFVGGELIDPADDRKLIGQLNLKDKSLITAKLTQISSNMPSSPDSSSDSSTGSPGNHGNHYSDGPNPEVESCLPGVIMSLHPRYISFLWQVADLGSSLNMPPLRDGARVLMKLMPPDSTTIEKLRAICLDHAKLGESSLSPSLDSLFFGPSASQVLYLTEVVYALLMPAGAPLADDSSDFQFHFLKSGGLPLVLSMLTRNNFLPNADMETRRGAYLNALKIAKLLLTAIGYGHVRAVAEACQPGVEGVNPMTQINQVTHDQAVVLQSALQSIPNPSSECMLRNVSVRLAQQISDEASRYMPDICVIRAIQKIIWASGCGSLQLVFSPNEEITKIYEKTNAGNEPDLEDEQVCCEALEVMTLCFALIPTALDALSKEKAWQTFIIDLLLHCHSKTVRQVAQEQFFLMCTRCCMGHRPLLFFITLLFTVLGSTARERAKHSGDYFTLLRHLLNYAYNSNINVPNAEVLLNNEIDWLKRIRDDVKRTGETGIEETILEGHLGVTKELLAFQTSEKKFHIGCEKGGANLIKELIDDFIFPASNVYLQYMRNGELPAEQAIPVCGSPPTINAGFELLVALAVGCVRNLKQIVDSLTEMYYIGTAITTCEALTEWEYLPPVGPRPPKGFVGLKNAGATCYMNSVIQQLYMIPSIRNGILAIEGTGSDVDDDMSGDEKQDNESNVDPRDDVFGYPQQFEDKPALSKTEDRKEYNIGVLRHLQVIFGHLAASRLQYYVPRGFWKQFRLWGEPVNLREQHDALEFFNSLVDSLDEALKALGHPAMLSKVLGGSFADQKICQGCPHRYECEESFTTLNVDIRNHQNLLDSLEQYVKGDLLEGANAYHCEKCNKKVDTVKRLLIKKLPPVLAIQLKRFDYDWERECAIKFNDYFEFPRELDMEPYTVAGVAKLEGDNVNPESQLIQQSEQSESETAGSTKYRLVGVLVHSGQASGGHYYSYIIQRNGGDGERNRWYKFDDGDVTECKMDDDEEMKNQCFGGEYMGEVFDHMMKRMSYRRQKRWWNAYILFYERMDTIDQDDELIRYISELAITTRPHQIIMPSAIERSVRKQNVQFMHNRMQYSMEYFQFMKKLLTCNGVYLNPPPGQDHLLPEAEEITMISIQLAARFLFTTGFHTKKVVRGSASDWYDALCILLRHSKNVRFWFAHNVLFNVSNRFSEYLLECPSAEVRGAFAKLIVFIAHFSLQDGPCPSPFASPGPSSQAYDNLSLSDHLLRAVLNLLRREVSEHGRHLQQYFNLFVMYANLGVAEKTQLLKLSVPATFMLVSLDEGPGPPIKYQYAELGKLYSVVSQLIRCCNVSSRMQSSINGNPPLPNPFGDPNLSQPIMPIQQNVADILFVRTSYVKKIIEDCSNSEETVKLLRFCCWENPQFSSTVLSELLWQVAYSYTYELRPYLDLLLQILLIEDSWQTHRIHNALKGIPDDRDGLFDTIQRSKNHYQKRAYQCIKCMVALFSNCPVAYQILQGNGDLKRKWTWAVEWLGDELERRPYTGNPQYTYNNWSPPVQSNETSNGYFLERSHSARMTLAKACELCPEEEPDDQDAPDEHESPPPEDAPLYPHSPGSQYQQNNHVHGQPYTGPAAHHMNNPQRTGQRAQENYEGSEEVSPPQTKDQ
Chain of UniProt O00487 (O00487 whole entry): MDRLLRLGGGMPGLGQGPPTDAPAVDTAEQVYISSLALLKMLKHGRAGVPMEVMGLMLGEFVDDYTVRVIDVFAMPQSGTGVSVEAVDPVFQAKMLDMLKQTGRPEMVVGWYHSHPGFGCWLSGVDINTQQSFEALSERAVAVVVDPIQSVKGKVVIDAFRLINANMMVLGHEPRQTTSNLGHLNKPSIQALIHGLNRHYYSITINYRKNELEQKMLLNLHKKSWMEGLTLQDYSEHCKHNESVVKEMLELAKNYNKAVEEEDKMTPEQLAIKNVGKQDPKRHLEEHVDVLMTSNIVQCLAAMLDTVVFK
Chain of USP46 (P62068 whole entry): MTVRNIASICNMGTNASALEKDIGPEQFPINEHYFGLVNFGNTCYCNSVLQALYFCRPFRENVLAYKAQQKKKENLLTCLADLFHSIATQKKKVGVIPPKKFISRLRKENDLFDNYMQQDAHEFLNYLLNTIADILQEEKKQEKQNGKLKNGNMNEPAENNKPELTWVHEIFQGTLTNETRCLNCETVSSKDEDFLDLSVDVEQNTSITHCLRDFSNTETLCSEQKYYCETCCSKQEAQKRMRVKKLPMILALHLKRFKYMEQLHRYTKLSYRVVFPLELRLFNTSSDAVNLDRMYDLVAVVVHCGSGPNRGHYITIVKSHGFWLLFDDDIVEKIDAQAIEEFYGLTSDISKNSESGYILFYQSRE
Chain of USP54 (Q70EL1 whole entry): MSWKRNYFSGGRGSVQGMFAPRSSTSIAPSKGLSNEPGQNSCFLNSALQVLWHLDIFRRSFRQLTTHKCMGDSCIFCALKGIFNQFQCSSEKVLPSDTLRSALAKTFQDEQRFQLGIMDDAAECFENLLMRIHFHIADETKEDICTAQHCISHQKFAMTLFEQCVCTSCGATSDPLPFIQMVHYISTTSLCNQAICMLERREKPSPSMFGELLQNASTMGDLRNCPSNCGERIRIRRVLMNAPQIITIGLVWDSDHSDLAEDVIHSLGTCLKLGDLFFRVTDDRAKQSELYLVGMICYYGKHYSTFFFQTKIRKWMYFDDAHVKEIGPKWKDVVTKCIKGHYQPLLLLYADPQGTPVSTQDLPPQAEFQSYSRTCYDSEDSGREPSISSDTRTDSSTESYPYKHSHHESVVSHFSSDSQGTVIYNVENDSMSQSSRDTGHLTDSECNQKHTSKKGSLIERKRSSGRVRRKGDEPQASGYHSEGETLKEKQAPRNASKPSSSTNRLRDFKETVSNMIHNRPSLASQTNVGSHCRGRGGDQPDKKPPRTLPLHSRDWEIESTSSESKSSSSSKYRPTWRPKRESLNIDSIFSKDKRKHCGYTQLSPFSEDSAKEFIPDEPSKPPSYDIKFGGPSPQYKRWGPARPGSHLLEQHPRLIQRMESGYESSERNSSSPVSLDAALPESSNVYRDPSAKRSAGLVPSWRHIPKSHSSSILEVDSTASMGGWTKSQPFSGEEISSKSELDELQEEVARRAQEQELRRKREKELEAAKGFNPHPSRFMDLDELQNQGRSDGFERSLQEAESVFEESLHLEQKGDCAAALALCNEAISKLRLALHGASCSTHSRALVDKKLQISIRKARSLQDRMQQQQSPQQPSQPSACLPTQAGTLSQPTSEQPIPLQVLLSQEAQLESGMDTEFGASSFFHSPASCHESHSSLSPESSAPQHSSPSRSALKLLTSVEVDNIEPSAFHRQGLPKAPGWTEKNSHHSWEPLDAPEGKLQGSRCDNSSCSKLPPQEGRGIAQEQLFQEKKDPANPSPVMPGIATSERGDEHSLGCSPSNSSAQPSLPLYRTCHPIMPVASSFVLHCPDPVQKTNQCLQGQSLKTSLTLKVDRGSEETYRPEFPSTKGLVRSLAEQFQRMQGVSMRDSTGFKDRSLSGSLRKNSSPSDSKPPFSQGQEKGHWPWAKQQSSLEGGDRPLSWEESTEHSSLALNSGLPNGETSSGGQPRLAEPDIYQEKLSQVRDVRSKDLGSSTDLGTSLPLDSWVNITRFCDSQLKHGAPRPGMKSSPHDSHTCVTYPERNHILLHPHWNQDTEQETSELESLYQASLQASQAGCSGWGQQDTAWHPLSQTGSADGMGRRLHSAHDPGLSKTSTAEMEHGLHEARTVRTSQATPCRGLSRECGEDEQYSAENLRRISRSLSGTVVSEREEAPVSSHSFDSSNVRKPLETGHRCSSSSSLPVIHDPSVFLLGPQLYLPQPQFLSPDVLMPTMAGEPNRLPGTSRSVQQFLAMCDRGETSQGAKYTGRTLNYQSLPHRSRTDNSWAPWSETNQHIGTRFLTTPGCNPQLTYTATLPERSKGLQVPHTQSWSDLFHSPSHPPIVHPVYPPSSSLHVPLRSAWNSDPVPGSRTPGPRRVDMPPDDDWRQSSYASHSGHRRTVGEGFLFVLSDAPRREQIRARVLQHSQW

Row | Structure (SMILES) | log2 ratio of Biotin-Ahx-Ub-VS probe labelling (USP42) | log2 ratio of Biotin-Ahx-Ub-VS probe labelling (USP46) | log2 ratio of Biotin-Ahx-Ub-VS probe labelling (USP47) | log2 ratio of Biotin-Ahx-Ub-VS probe labelling (USP48) | log2 ratio of Biotin-Ahx-Ub-VS probe labelling (USP5) | log2 ratio of Biotin-Ahx-Ub-VS probe labelling (USP54) | log2 ratio of Biotin-Ahx-Ub-VS probe labelling (USP7) | log2 ratio of Biotin-Ahx-Ub-VS probe labelling (USP8) | log2 ratio of Biotin-Ahx-Ub-VS probe labelling (USP9X) | log2 ratio of Biotin-Ahx-Ub-VS probe labelling (UniProt O00487)
1 | CC(O)CC1CCN(C(=O)CCl)CC1 (stereo not given) | 0.406 | -0.263 | -0.689 | 0.00631 | -0.447 | -0.0986 | -0.335 | -0.0562 | -0.195 | -0.189
2 | O=C(CCl)N1CCC(OCc2ccccc2F)CC1 | 0.919 | 0.155 | -0.138 | -0.151 | 0.445 | -0.235 | -0.391 | 0.124 | -0.0279 | 0.075
3 | Cl.Cn1nccc1C(NC(=O)CCl)c1ccccc1 (stereo not given) | 0.0316 | 0.114 | -1.1 (active) | -0.11 | 0.239 | 0.34 | -0.284 | -0.582 | -0.0773 | -0.0868
